From PubChem
This is a sample that favours compounds with a hit; in the whole collection about 11% have one here.
PNC assembly inh – blocks assembly of the perinucleolar compartment | activity change (PNC), negative = inhibition, % at 10 µM | 140,000 tested, 3.1% active | PC3M PTB-GFP, PNC prevalence imaging, 16 h; stronger effect = lower value;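 active means readout at or below -70, meaning at least 70% loss of cells showing the perinucleolar compartment, a nuclear body marking cancer cells; inconclusive means readout between -30 and a set limit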;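 further: plate controls were DMSO wells for no effect and camptothecin positive control wells for full effect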
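Compounds are pinned in duplicate onto adhered PC3M cells stably expressing GFP-tagged PTB and incubated 16 h at 37 C. Cells are then fixed, nuclei stained with Hoechst, and PNC-positive cells counted.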
GoLoco inh red – inhibitors of human Gai1-RGS12 GoLoco interaction (red fluorophore); Gai1:RGS12 GoLoco peptide FP, rhodamine, 10 min; AID 880; Potency, µM (titrated, usually from 61.6 µM), without a hit: at the highest dose activity, negative = inhibition, usual class: inhibitors; 230,000 tested, 0.44% active; P63096; active means well fitted inhibition curve with a large enough effect, not every such curve was filed as active; inactive means no such curve, though single readings can be large or run the other way; further: potency means the concentration at half of the fitted maximal effect; on the % scale 0 is the no-effect control and ±100 the full control effect; nearly all actives have a fitted effect of over 30% in size
HttQ103 aggreg – mutant huntingtin aggregation inhibition | AID 1688 | PC12 HttQ103-GFP aggregates, Acumen cytometry, 40 h | 220,000 tested, 1.1% active | Potency, µM (highest dose often 46.1 µM), for inactives: top-dose activity change, negative = inhibition, most hits filed as inhibitors; active means well fitted curve in the direction sought with a large enough effect; inconclusive means small, poorly fitted or top-dose-only effect, or another doubt; inactive means no such curve, though single readings can be large; an effect the other way counts as inactive or inconclusive; further: potency means the concentration at half of the fitted maximal effect; on the % scale 0 is the no-effect control and ±100 the full control effect; nearly all actives have a fitted effect of over 60% in size
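Quantitative HTS on tebufenozide-induced (100 nM) PC12 cells stably expressing polyQ103 Huntingtin exon 1–GFP. Reduction of bright GFP aggregates, detected by laser scanning cytometry after lysis, identified actives across the titration.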
ALDH1A1 inh – blocks purified human ALDH1A1 activity | P00352 | Purified ALDH1A1, NADH fluorescence, propionaldehyde substrate | Potency, µM (titrated, usually from 75.3 µM), without a hit: at the top dose activity, negative = inhibition, usual class: inhibitors | 220,000 tested, 7.3% active | AID 1030;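 further: potency means the concentration at half of the fitted maximal effect; plate controls were no enzyme wells and a reference inhibitor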
Target sequence (P00352 whole entry, looked up): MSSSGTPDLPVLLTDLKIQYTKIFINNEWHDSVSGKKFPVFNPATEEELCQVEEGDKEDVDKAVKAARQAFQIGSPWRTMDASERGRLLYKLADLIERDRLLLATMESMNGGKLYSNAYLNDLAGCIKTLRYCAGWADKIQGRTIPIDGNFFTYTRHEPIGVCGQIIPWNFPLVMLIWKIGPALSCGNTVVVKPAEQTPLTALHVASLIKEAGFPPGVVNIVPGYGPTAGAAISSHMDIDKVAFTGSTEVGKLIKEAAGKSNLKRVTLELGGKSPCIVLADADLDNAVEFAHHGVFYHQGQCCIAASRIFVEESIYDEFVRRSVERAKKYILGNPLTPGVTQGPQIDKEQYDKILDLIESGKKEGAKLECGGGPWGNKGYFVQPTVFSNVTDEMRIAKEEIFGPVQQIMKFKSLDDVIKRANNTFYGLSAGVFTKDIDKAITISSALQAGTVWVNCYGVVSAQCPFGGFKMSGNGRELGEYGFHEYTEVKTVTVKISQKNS
HTT ATP protect – protects HTT-Q103 PC12 cells, measured by ATP; Potency, µM (titrated, usually from 56.4 µM), inactives show cytoprotection (ATP increase), actives largely listed as activators; 230,000 tested, 0.14% active; AID 1471; PC12 HTT-Q103 induced, cytoprotection, ATP luminescence, 40 h; active means well fitted curve in the direction sought with a large enough effect; inconclusive means small, poorly fitted or top-dose-only effect, or another doubt; inactive means no such curve, though single readings can be large; an effect the other way counts as inactive or inconclusive; further: potency means the concentration at half of the fitted maximal effect; % of control where 0% means no effect; nearly all actives have a fitted effect of over 45% in size
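Cells were plated at 1500 per well in phenol red-free DMEM with 5% equine and 5% calf serum. Tebufenozide (100 nM final) and compounds were added, then ATPlite reagent, and luminescence was read.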
HPGD inh – inhibitors of human 15-hydroxyprostaglandin dehydrogenase (HPGD). Potency, µM, for inactives: at the top dose activity change, negative = inhibition, actives largely listed as inhibitors. 150,000 tested, 4.3% active. AID 894. purified HPGD, NADH fluorescence kinetic, PGE2 substrate; further: potency means the concentration at half of the fitted maximal effect; on the % scale 0 is the no-effect control and ±100 the full control effect
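20 nM HPGD preincubated 15 min at room temperature with compound in 50 mM Tris-HCl pH 8, 0.01% Tween 20. Started with 1 mM NAD+ and 30 uM prostaglandin E2; NADH fluorescence (360/450 nm) read 5 times over 30-s intervals, last minus first.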
Active calls of the source: *; ? = inconclusive; / = no result shown; ! = not active in a repeat; [ ] = dose if it differs, or a comment. Unless noted, the call rests on the fitted dose curve; in most records, active means well fitted inhibition curve with a large enough effect (not every such curve was filed as active); inconclusive means small, poorly fitted or top-dose-only effect, or another doubt; inactive means no such curve, though single readings can be large or run the other way.

SMILES	PNC assembly inh	GoLoco inh red	HttQ103 aggreg	ALDH1A1 inh	HTT ATP protect	HPGD inh
O=C(NNC(=O)C12CC3CC(CC(C3)C1)C2)[C@@H]1C[C@H]1c1ccccc1	/	-7%	1%	-9%	-21%	/
CC12CN3CC(C)(CN(C1)C3c1ccc(Cl)cc1Cl)C2O (stereo not drawn)	21	4%	11%	2%	3%	-4%
Cc1ccc(Cl)cc1N1CCN(S(=O)(=O)c2ccc3[nH]c(=O)c(=O)[nH]c3c2)CC1	/	11%	-11%	3%	11%	/
Cc1ccc(S(=O)(=O)N(C)C)cc1NC(=O)c1cccnc1Oc1ccccc1	/	4%	13%[9.22 µM]	28µM*	4%[10 µM]	/
COc1cc(CC(=O)OCC(=O)Nc2ccc(N3CCOCC3)cc2)cc(OC)c1OC	/	9%	19%	-13%	-49%	/
O=C(COc1ccccc1-c1ccccc1)NCc1ccco1	/	15%	6%	7.1µM*	-16%	/
O=S(=O)(c1cccc2cnccc12)N1CCCNCC1	-10	-2%	13µM*!	0%	?	-3%
O=C(C[n+]1cccc(CO)c1)Nc1nc2ccccc2s1	/	18%	20%[9.22 µM]	-11%	22%[10 µM]	/
COC(=O)C(C)NC(=S)N1CCN(c2c(F)cc3c(=O)c(C(=O)O)cn(C4CC4)c3c2OC)CC1C (stereo not drawn)	/	-4%	-2%[9.22 µM]	/	13%[10 µM]	/
COc1ccc(C(Nc2cc(C)ccn2)c2ccc3ccc(C)nc3c2O)cc1 (stereo not drawn)	/	-32%	-21%[9.22 µM]	/	17%[10 µM]	/
CC1CCCC(NC(=O)c2cn(C)c3ccc(S(=O)(=O)N4CCCC4)cc3c2=O)C1C (stereo not drawn)	46	5%	-3%	5.6µM*	6%	-11%
Cn1nc(C(=O)NCc2ccco2)c2ccccc2c1=O	17	-8%	14%	13µM*	5%[10 µM]	-17%
O=C(NC1(O)C(=O)c2ccccc2C1=O)c1ccccc1	15	3%	?	1.4µM*	12%[10 µM]	-4%
Cc1cc(C(=O)N/N=C/c2ccc(C)o2)c2ccccc2n1	-94*	-25%	?	4%	-42%[10 µM]	?
N#Cc1ccc(CN2CCCC3(CCN(S(=O)(=O)c4ccccc4)CC3)C2)cc1	/	3%	/	?	-2%	0%
CCc1ccc(NC(=O)c2cnn(-c3ccccc3)c2C)cc1	41	8%	0%	9%	/	2.5µM*
O=c1[nH]c(-[n+]2ccccc2)c(/C=N/NC([S-])=Nc2ccccc2)s1	/	9%	7%[9.22 µM]	20µM*	10%[10 µM]	/
O=S(=O)(NCC(c1cccnc1)N1CCOCC1)c1ccc(Cl)cc1 (stereo not drawn)	/	15%	0%	28µM*	-2%	/
CC(C)OC(=O)c1nn2c(C(F)(F)F)cc(-c3ccc(Br)o3)nc2c1Br	44	/	-11%	18µM*	-4%	/
C#CCN(C)CCCOc1ccc(Cl)cc1Cl	12	4%	-1%	5%	?	14µM*
O=c1cc(-c2cccc(F)c2)[nH]c2cc(Cl)ccc12	/	37%[88.7 µM]	/	1%[120 µM]	-219%[96.6 µM]	-7%
O=S(=O)(CCSc1ccccn1)c1nc2ccccc2s1	-13	7%	?	0.22µM*	6%[0.074 µM]	-27%
CCOc1ccccc1Cn1c(=O)sc2ccccc21	/	7%	3%[9.22 µM]	-1%	4%[10 µM]	/
CCc1ccc2c(c1)C(NC(C)=O)C(=O)N2CC (stereo not drawn)	43	-38%	5%	22µM*	21%[10 µM]	-12%
CC(C)OCCCNC(=S)Nc1ccc(S(N)(=O)=O)cc1	?	-18%	8%	1%	/	7.9µM*
Cc1ccc(-n2nnnc2SCc2nc3sc(C)c(C)c3c(=O)[nH]2)cc1	?	44%	3%	0%	32%[10 µM]	-5%
CC1=NN(C(N)=S)C(C)(C)C1	/	-5%	9%[9.22 µM]	5%	17%[10 µM]	/
O=C(CSc1nc2c(sc3ccccc32)c(=O)n1Cc1ccco1)NCC1CCCO1 (stereo not drawn)	-89*	-5%	-2%	18µM*	5%[10 µM]	5%
